In PubChem BioAssay (EPA / NIEHS) one finds outcome and AC50 data, which are given here for seven compounds.

Read-out in experiment [1]: KRT18 (gene 3875)
Nature of the experiment: BSK_BF4T_Keratin818: BioMAP Diversity Plus: BF4T Assay for Keratin 818 Biomarker Activity (AID 2284266). The settings on record: primary human bronchial epithelial cells with fibroblasts. Summed up: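 Keratin 8/18 levels quantified by ELISA after 24 h chemical treatment of bronchial epithelial cell/dermal fibroblast co-cultures, fitted in positive direction relative to DMSO. Parallel SRB staining tracks overt cytotoxicity.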

Experiment [2] can be described thus: BSK_MyoF_SRB: Viability Assessment in the BioMAP Diversity Plus: MyoF Assay (AID 2284267).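 Further: total protein by SRB absorbance in parallel cultures as cytotoxicity measure; cells assessed 24 h after compound addition.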 The settings on record: primary human lung fibroblasts. The method in brief:
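Confluent human lung fibroblasts were exposed to test chemicals for 24 h. Parallel wells were then fixed in 10% TCA, stained with 0.1% sulforhodamine B and measured at 560 nm. DMSO served as baseline for curve fitting.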

Read-out in experiment [3]: Matrix Metallopeptidase 1 (MMP1), MMP1 (gene 4312)
Nature of the experiment: BSK_MyoF_MMP1: BioMAP Diversity Plus: MyoF Assay for Matrix Metallopeptidase 1 (MMP1) Biomarker Activity (AID 2284268). The settings on record: primary human lung fibroblasts. Summed up: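 Cells: human lung fibroblasts. Exposure: 24 h chemical dosing. Detection: ELISA for MMP1. Analysis: upward fitting against DMSO negative control.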

Read-out in experiment [4]: TIMP metallopeptidase inhibitor 1 (TIMP1), TIMP1 (gene 7076)
Description: BSK_MyoF_TIMP1: BioMAP Diversity Plus: MyoF Assay for TIMP metallopeptidase inhibitor 1 (TIMP1) Biomarker Activity (AID 2284269). The settings on record: primary human lung fibroblasts. Summed up: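 TIMP-1 levels were determined by ELISA in human lung fibroblasts treated for 24 h. DMSO served as negative control and baseline for upward curve fitting.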

Read-out in experiment [5]: Matrix Metallopeptidase 1 (MMP1), MMP1 (gene 4312)
Nature of the experiment: BSK_BF4T_MMP1: BioMAP Diversity Plus: BF4T Assay for Matrix Metallopeptidase 1 (MMP1) Biomarker Activity (AID 2284270). As to conditions: primary human bronchial epithelial cells with fibroblasts. The method in brief: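 MMP-1 quantified by ELISA in primary human bronchial epithelial/dermal fibroblast co-cultures, 24 hours post-dosing, with DMSO as baseline; parallel sulforhodamine B staining (560 nm) tracks overt cytotoxicity.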

Read-out in experiment [6]: Matrix Metallopeptidase 3 (MMP3), MMP3 (gene 4314)
Description: BSK_BF4T_MMP3: BioMAP Diversity Plus: BF4T Assay for Matrix Metallopeptidase 3 (MMP3) Biomarker Activity (AID 2284271). The settings on record: primary human bronchial epithelial cells with fibroblasts. Summed up:
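MMP-3 level read by ELISA after 24 h chemical exposure of bronchial epithelial cell/dermal fibroblast co-cultures, fitted upward relative to DMSO. Parallel cultures stained with 0.1% SRB after TCA fixation gauge overt cytotoxicity.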

Read-out in experiment [7]: Tissue plasminogen activator (tPA), PLAT (gene 5327)
Description: BSK_BF4T_tPA: BioMAP Diversity Plus: BF4T Assay for Tissue plasminogen activator (tPA) Biomarker Activity (AID 2284272). As to conditions: primary human bronchial epithelial cells with fibroblasts. The method in brief: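 tPA level quantified by ELISA at 24 h post-treatment in bronchial epithelial/dermal fibroblast co-cultures, gain of signal scored against DMSO baseline. Parallel cultures stained with 0.1% SRB (560 nm) to flag overt cytotoxicity.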

The nature of experiment [8]: BSK_BF4T_SRB: Viability Assessment in the BioMAP Diversity Plus: BF4T Assay (AID 2284274). The settings on record: primary human bronchial epithelial cells with fibroblasts. Summed up:
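Cytotoxicity measured as total protein: cells fixed with 10% TCA, stained with 0.1% SRB, read at 560 nm. Bronchial epithelial/dermal fibroblast co-culture, 24 h after dosing, with positive-direction fitting relative to DMSO.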

Read-out in experiment [9]: urokinase Plasminogen Activator (uPA), PLAU (gene 5328)
Description: BSK_BF4T_uPA: BioMAP Diversity Plus: BF4T Assay for urokinase Plasminogen Activator (uPA) Biomarker Activity (AID 2284275). As to conditions: primary human bronchial epithelial cells with fibroblasts. Summed up: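 uPA levels measured by ELISA at 24 hours in BF4T cultures (bronchial epithelial cells plus dermal fibroblasts) and compared with DMSO; cytotoxicity tracked in parallel cultures by sulforhodamine B staining.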

Read-out in experiment [10]: Interleukin-8 (IL8), CXCL8 (gene 3576)
Description: BSK_IMphg_IL8: BioMAP Diversity Plus: IMphg Assay for Interleukin-8 (IL8) Biomarker Activity (AID 2284277). As to conditions: primary human endothelial cells with macrophages. The method in brief:
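IL-8 levels were measured by ELISA 24 h after dosing in primary human venular endothelial cell–macrophage cultures, referenced to DMSO; parallel SRB staining monitored overt cytotoxicity.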

Read-out in experiment [11]: Interferon-inducible T-cell alpha chemoattractant (ITAC), CXCL11 (gene 6373)
Description: BSK_BE3C_ITAC: BioMAP Diversity Plus: BE3C Assay for Interferon-inducible T-cell alpha chemoattractant (ITAC) Biomarker Activity (AID 2284279). As to conditions: primary human bronchial epithelial cells. The method in brief:
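The assay measures I-TAC levels by ELISA in human primary bronchial epithelial cell cultures 24 hours after chemical treatment. Values reflect signal increase over the DMSO baseline.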

Read-out in experiment [12]: Interleukin-8 (IL8), CXCL8 (gene 3576)
Nature of the experiment: BSK_BE3C_IL8: BioMAP Diversity Plus: BE3C Assay for Interleukin-8 (IL8) Biomarker Activity (AID 2284280). As to conditions: primary human bronchial epithelial cells. The method in brief: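 Dose human bronchial epithelial cells with chemical; incubate 24 h; quantify IL-8 by ELISA; fit response upward versus DMSO controls.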

Read-out in experiment [13]: Epidermal growth factor receptor (EGFR), EGFR (gene 1956)
Nature of the experiment: BSK_BE3C_EGFR: BioMAP Diversity Plus: BE3C Assay for Epidermal growth factor receptor (EGFR) Biomarker Activity (AID 2284281). As to conditions: primary human bronchial epithelial cells. Summed up: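 ELISA read-out of EGFR levels on human bronchial epithelial primary cells collected 24 h post-dosing. DMSO served as negative control and baseline for gain-of-signal fitting.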

Read-out in experiment [14]: KRT18 (gene 3875)
Description: BSK_BE3C_Keratin818: BioMAP Diversity Plus: BE3C Assay for Keratin 818 Biomarker Activity (AID 2284282). As to conditions: primary human bronchial epithelial cells. Summed up: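 Keratin 8/18 levels, detected by ELISA, served as the endpoint after 24 h chemical exposure of primary human bronchial epithelial cells. Gain of signal relative to DMSO negative control defined activity.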

Read-out in experiment [15]: Matrix Metallopeptidase 9 (MMP9), MMP9 (gene 4318)
Nature of the experiment: BSK_BE3C_MMP9: BioMAP Diversity Plus: BE3C Assay for Matrix Metallopeptidase 9 (MMP9) Biomarker Activity (AID 2284283). The settings on record: primary human bronchial epithelial cells. Summed up: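 ELISA read-out of MMP-9 after 24 h compound exposure of human lung bronchial epithelial primary cells (BE3C). Fit in gain direction vs DMSO negative control; total protein by SRB in parallel cultures flagged overt cytotoxicity.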

Read-out in experiment [16]: Plasminogen activator inhibitor-1 (PAI1), SERPINE1 (gene 5054)
Nature of the experiment: BSK_CASM3C_PAI1: BioMAP Diversity Plus: CASM3C Assay for Plasminogen activator inhibitor-1 (PAI1) Biomarker Activity (AID 2284284).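 Further: PAI-1 protein level measured by ELISA 24 h after dosing.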 The settings on record: primary human coronary artery smooth muscle cells.

Read-out in experiment [17]: Vascular cell adhesion molecule 1 (VCAM1), VCAM1 (gene 7412)
Description: BSK_IMphg_VCAM1: BioMAP Diversity Plus: IMphg Assay for Vascular cell adhesion molecule 1 (VCAM1) Biomarker Activity (AID 2284286). As to conditions: primary human endothelial cells with macrophages. Summed up: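 ELISA read-out of VCAM-1 on venular endothelial cell/macrophage co-cultures at 24 h post-treatment, with DMSO as baseline and positive-direction fitting. Parallel sulforhodamine B total-protein staining (560 nm) served as the overt cytotoxicity measure.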

Read-out in another experiment: CD40, CD40 (gene 958)
Description: BSK_IMphg_CD40: BioMAP Diversity Plus: IMphg Assay for CD40 Biomarker Activity (AID 2284288). The settings on record: primary human endothelial cells with macrophages. Summed up:
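ELISA read-out of cell-surface CD40 at 24 h in human venular endothelial cell/macrophage co-cultures. Activity fitted in the positive direction against DMSO; parallel SRB staining (560 nm) gauges overt cytotoxicity.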

Read-out in experiment [18]: TIMP metallopeptidase inhibitor 2 (TIMP2), TIMP2 (gene 7077)
Description: BSK_hDFCGF_TIMP2: BioMAP Diversity Plus: hDFCGF Assay for TIMP metallopeptidase inhibitor 2 (TIMP2) Biomarker Activity (AID 2284289). The settings on record: primary human foreskin fibroblasts. Summed up: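 Primary human foreskin fibroblasts in the hDFCGF system, dosed for 24 h; TIMP-2 level measured by ELISA, fitted in the positive direction against DMSO; cytotoxicity checked in parallel by sulforhodamine B total protein staining.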

Read-out in experiment [19]: Interleukin-1 alpha (IL1a), IL1A (gene 3552)
Nature of the experiment: BSK_IMphg_IL1a: BioMAP Diversity Plus: IMphg Assay for Interleukin-1 alpha (IL1a) Biomarker Activity (AID 2284290). As to conditions: primary human endothelial cells with macrophages. The method in brief:
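IL-1α is quantified by ELISA at 24 h in the endothelial/macrophage IMphg co-culture, with gain of signal fitted relative to DMSO. Parallel SRB total-protein staining flags overt toxicity.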

Molecules are shown by their SMILES. Values joined by “and” are separate entries in the source; they are usually repeats but may differ in a detail not shown here. Identical values can stand only once. The source holds several records for some structures; these can differ, active in one and inactive in another. Active and inactive are the calls of the source. How the source made its calls: active means hit-call score of the fitted dose curve at least 0.9, where 1 is the maximum; inactive means score below 0.9.

By AC50 is commonly meant the concentration giving half of the maximal activity seen. For `OC(O)(C(F)C(O)(O)C(F)(F)F)C(F)(F)F`, the result (with KRT18 (gene 3875) [1]; in experiment [2]; in [3]; in experiment [4]; in experiment [5]; in experiment [6]) was inactive. Moreover, the result in experiment [7], in experiment [8], in experiment [9], in experiment [10], in [11] and in experiment [12] was inactive. Also, the outcome is “inactive” in experiment [13]; “inactive” with KRT18 (gene 3875) [14]; “inactive” in experiment [15]; “inactive” in experiment [16]; “inactive” in [17]; “inactive” with CD40, CD40 (gene 958). Moreover, in experiment [19], the result was inactive. The AC50 in [4] is 0.991 µM (active); in experiment [10], 50.1 µM (active); in experiment [12] it was 22 µM (active); in experiment [18], 7.41 µM (active) and 22.4 µM (active).
Regarding `OCCC(F)(F)C(F)(F)C(F)(F)C(F)(F)F`, the outcome (with KRT18 (gene 3875) [1]; in [2]; in [3]; in experiment [4]; in experiment [5]; in experiment [6]) was inactive. Besides, the outcome in experiment [7], in experiment [8], in [9], in [10], in [11] and in [12] was inactive. In addition, the outcome in [13] was “inactive”; with KRT18 (gene 3875) [14], “inactive”; in [15], “inactive”; in experiment [16] it was “inactive”; in experiment [17], “inactive”; in the experiment with CD40, CD40 (gene 958), “inactive”. The result in [18] and in [19] was inactive.
As for `S=P(N1CC1)(N1CC1)N1CC1`, the result in experiment [2], in experiment [3] and in experiment [4] was inactive.
For the compound `FC(F)=C(F)C(F)(F)C(F)(F)C(F)(F)C(F)(F)C(F)(F)C(F)(F)F`, the outcome (with KRT18 (gene 3875) [1]; in [2]; in experiment [3]; in [4]; in [5]; in [6]) was inactive. In addition, the result in experiment [7], in experiment [8], in [9], in [10], in experiment [11] and in [12] was inactive. Moreover, the outcome in [13] is “inactive”; in the experiment with KRT18 (gene 3875) [14], “inactive”; in [15] it was “inactive”; in experiment [16] it was “inactive”; in [17], “inactive”; with CD40, CD40 (gene 958), “inactive”. The outcome in experiment [18] and in [19] was inactive.
`FC(F)C(F)(F)COCC1CO1` (centres undefined): the result (with KRT18 (gene 3875) [1]; in [2]; in experiment [3]; in experiment [4]; in [5]; in [6]) was inactive. Moreover, the result in experiment [7], in [8], in experiment [9], in [10], in experiment [11] and in [12] was inactive. The outcome in experiment [13] is “inactive”; in the experiment with KRT18 (gene 3875) [14], “inactive”; in experiment [15], “inactive”; in experiment [16], “inactive”; in experiment [17], “inactive”; with CD40, CD40 (gene 958), “inactive”. Moreover, the outcome in experiment [18] and in [19] was inactive.
`FC(F)(F)COC(OCC(F)(F)F)OCC(F)(F)F`: the result (with KRT18 (gene 3875) [1]; in experiment [2]; in experiment [3]; in [4]; in experiment [5]; in experiment [6]) was inactive. The result in [7], in experiment [8], in experiment [9], in experiment [10], in experiment [11] and in experiment [12] was inactive. In addition, the outcome was “inactive” in experiment [13]; “inactive” with KRT18 (gene 3875) [14]; “inactive” in [15]; “inactive” in experiment [16]; “inactive” in experiment [17]; “inactive” with CD40, CD40 (gene 958). In addition, the outcome in experiment [18] and in experiment [19] was inactive.
With `OCc1c[nH]c2ccccc12`, the outcome in experiment [2] and in [4] was inactive. In experiment [3], the AC50 is 16.8 µM (active).
